# This is part of a sample that, as a whole, favours compounds with a hit. Of some 79,000 tested, about 15% had one in any assay. Unmarked numbers belong to inactive results. The source made the active and inactive calls. Rule as the data show it: active = growth inhibition above about 70%; inactive = the rest.
# Key:
# [1] = NCI Yeast Anticancer Drug Screen. Data for the rad50 strain (AID 155);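 also: 0% = growth of vehicle-only cultures of the same strain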; conditions: S. cerevisiae rad50 strain growth inhibition; at 50.0 µM; stronger effect = higher value
# Method in brief: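 Compounds were tested on a yeast strain with an engineered DNA damage repair alteration; the reported value is growth inhibition normalised to vehicle treatment.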
# [2] = NCI Yeast Anticancer Drug Screen. Data for the mec2-1 strain (AID 157); conditions: S. cerevisiae mec2-1 strain, at 50.0 µM, stronger effect = higher value
# Method in brief: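 Test agents were screened against the mec2-1 yeast strain, with defined DNA repair or cell cycle alteration. Growth was scored as inhibition against vehicle-only controls.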
# [3] = NCI Yeast Anticancer Drug Screen. Data for the sgs1 mgt1 strain (AID 161);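 also: 0% = growth of cultures given vehicle only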; conditions: S. cerevisiae sgs1 mgt1 strain, at 50.0 µM, stronger effect = higher value
# Method in brief: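 Mutant yeast exposed to compound; growth scored against vehicle-only wells.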
# [4] = NCI Yeast Anticancer Drug Screen. Data for the cln2 rad14 strain (AID 165);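 also: 0% = growth equal to vehicle treated cultures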; conditions: S. cerevisiae cln2 rad14 strain, at 50.0 µM, stronger effect = higher value
# Method in brief: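 Growth of compound-exposed yeast (cln2 rad14 genotype) measured and expressed as inhibition relative to vehicle.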
# [5] = NCI Yeast Anticancer Drug Screen. Data for the bub3 strain (AID 167); conditions: S. cerevisiae bub3 mutant strain, at 50.0 µM, stronger effect = higher value
# Method in brief: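 Growth of a checkpoint-deficient yeast mutant is measured after compound exposure. Values represent inhibition relative to vehicle.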
# [6] = NCI Yeast Anticancer Drug Screen. Data for the mlh1 rad18 strain (AID 175); conditions: S. cerevisiae mlh1 rad18 strain growth inhibition; at 50.0 µM; stronger effect = higher value
# Method in brief: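 In this whole-cell yeast screen, a strain with altered DNA damage repair is challenged with compound, and its growth is measured against matched vehicle-treated controls.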
SMILES,growth inhibition [1],growth inhibition [2],growth inhibition [3],growth inhibition [4],growth inhibition [5],growth inhibition [6]
O=C1c2ccccc2C(=O)N1c1ccc(C(F)(F)F)cc1[N+](=O)[O-],-1.25%,16.2%,19.7%,-15.8%,14.5%,7.2%
Cc1ccc(C)c(OC(=O)Nc2ccccc2)c1,-3.15%,4.8%,-10.1%,-4.1%,-3.7%,-11.9%
CN1/C(=C/C=C/C=C/C=C2C(=O)c3ccccc3C2=O)C(C)(C)c2ccccc21,-13.6%,10.5%,16.1%,-39.5%,-8.9%,26.8%
CCOC(CCc1c(C)nc[nH]c1=O)OCC,-1.8%,3.7%,-2.35%,-35.4%,16.2%,-7.9%
CCCCCCCCCCCCCOCC(=O)OC,-0.75%,20.8%,-4.9%,-29%,12.9%,1.6%
C/C(=C/C(=O)O)CC/C=C(/C)C(=O)O,-0.15%,-5.1%,-1.25%,21.4%,22.1%,4.9%
CC(=O)N(C)N=NCCCl,26.2%,7.2%,10.2%,-29.1%,12%,3.85%
O=[N+]([O-])c1cccc(/C=C/c2cc(N(CCO)CCO)c3ccccc3n2)c1,48.1%,12.8%,11.1%,3.5%,-6.6%,22.2%
CSc1ncnc2c1ccn2C1OC(COP(=O)(O)O)C(O)C1O (stereo not given),21.8%,-1.35%,-3.4%,-2.45%,-37%,-2.15%
N#CCCn1c2ccccc2c2ccccc21,-6.45%,27.5%,2.95%,26.5%,-1.65%,-0.5%
Nc1nc2nn(-c3ccc(C(=O)NC(CCC(=O)O)C(=O)O)cc3)nc2c(=O)[nH]1 (stereo not given),7.05%,2.75%,12.9%,30.5%,9.05%,-1.4%
CCO/C(O)=c1/s/c(=C(\C#N)c2nc3ccccc3[nH]2)n(-c2ccccc2)c1=N,11.6%,3.4%,2.3%,-37.9%,-20.4%,-26.8%
C/C(=N\NS(=O)(=O)c1ccc([N+](=O)[O-])cc1)c1ccc[n+]([O-])n1,-19.2%,-18.6%,-13.6%,-2.75%,2.15%,-34%
COc1cccc2c1C(=O)c1c(O)c3c(c(O)c1C2=O)C[C@@](O)(/C(C)=N\NC(=O)CCC(N)C(=O)O)C[C@@H]3OC1CC(N)C(O)C(C)O1 (stereo not given in full) (tested in a mixture with another compound),-30.9%,-57.9%,0.65%,-6.05%,-25.8%,-46.7%
C/C(=C\CC1C(=O)N(c2ccccc2)N(c2ccccc2)C1=O)CO,-10.9%,-32.2%,-29.9%,-18.2%,-28.6%,-11.9%
O=C1N=C2SCCCN2C1(c1ccccc1)c1ccccc1,4.2%,21.2%,-3.4%,-7%,0%,6.9%
O=C(N/N=C\c1ccc2c(c1)OCO2)c1ccc2c(c1)OCO2,0.7%,0.05%,1.85%,-15.2%,5.05%,0.55%
COc1cc2c[n+](C)c3c4ccccc4ccc3c2cc1OC,40.4%,55.2%,18.9%,2.75%,22.2%,38.5%
CC(=O)OC[C@@]12CC[C@H]3C(C)(C)CCC[C@]3(C)[C@H]1C[C@@H](C1=CC(=O)O[C@H]1O)O2,86.6% (active),91.8% (active),91.5% (active),91.5% (active),89.4% (active),90% (active)
CCCCCCNC1=C(OC)C(=O)C(NCCCCCC)=C(OC)C1=O,-7.4%,7.9%,2.1%,-54.9%,8.5%,-13.6%

SMILES,growth inhibition [1],growth inhibition [2],growth inhibition [3],growth inhibition [4],growth inhibition [5],growth inhibition [6]
Cc1ncc2c(=O)c3c(oc2n1)c1ccccc1n3Cc1ccccc1,8.75%,9.15%,15.2%,3.1%,11.7%,-4.1%
CCCCOC(=O)c1ccc(OC(=O)Nc2cccc(Cl)c2)cc1,13.2%,2.3%,6.15%,12.2%,70.7% (active),30.1%
Cc1c(C)c2c(c(C)c1Cl)CC2(Cl)Cl,3.6%,4%,-9.15%,-41.8%,-5.55%,-9.5%
CCOC(=O)C(=CNC(=S)Nc1ccc(OCC)cc1)C(=O)OCC,-9.75%,-24.5%,-7.85%,-16.3%,11.5%,6.05%
CN(C)c1ccccc1CCCCCBr,8.35%,5.5%,5.5%,-37.1%,-6.7%,3.75%
CN(C)Cc1cc(C(=O)c2ccccc2)c(O)cc1O,-38.4%,-4.05%,-0.9%,-23.6%,-2.05%,13.2%
CCOC(=O)C1(C(=O)OCC)CCCN1C(=O)[C@H](CNC(=O)OC(C)(C)C)NC(=O)OCc1ccccc1,32.1%,12.8%,-10.9%,-0.45%,-30.1%,-79.8%
Cc1cc2c(cc1C)[n+](=O)c(C(=O)C/C(=N/OCCCc1ccccc1)C(=O)Nc1cc(Cl)ccc1Cl)c(C)n2[O-],-35.1%,1.8%,-7.2%,19.2%,9.1%,-10.3%
C=C1C2CC[C@@]3(CC[C@@H]4[C@@]5(C)CCC[C@@]4(CN4CCO[C@H]45)[C@@H]3C2)[C@@H]1O,-2.4%,-5.9%,11.1%,25.9%,11.2%,-5.5%
COc1ccc2ccc3ccc(OC)nc3c2n1,40%,40.2%,36.1%,-7.05%,30.2%,16.1%
O=C(Cc1ccccc1)c1ccccc1C(=O)NCc1ccccc1,-5.8%,-3.45%,1.1%,-66.5%,14.9%,-7.1%
CC(C)NC(=O)C1C2CCC(C2)C1C(=O)NC(C)C (stereo not given),3.55%,-1%,2.35%,-28.4%,-0.3%,-7.25%
CC(=O)c1cccc2c(C(C)=O)cccc12,5.45%,-5.2%,14.8%,-20.1%,3.4%,-15.1%
NC(CC(=O)N/C=N/C(=O)O)C(=O)O (stereo not given),-5.85%,5.45%,-17.2%,4.4%,6.45%,-7.75%
CCN1CCNC(=O)C1c1ccccc1 (stereo not given),-9.3%,16.1%,-17.2%,1.35%,-1.1%,1.05%
Cc1cc(C)c(C(=O)c2ccccc2C)c(C)c1,21.3%,-1%,-0.35%,-23.5%,11.3%,15.7%
CC1=C/C(=N\N(C)C)C(C(O)(C(F)(F)F)C(F)(F)F)C(C)(C)C1 (stereo not given),4.75%,-19.1%,-10.4%,9.35%,-14.7%,-13%
CS(=O)(=O)c1[nH]nc2[nH]c(=O)[nH]c(=O)c12,-30.5%,-30.4%,-26.5%,-4.7%,-28.8%,6.85%
O=C1CC2C1C1C=CC2n2c(=O)n(-c3ccccc3)c(=O)n21 (stereo not given),-11.6%,9.05%,13.5%,6%,2.2%,15.4%
CC(O)c1ccc(C(O)/C(=N\NC(=O)c2ccncc2)c2nc3ccc([N+](=O)[O-])cc3[nH]c2=O)cc1 (stereo not given),-5.95%,-10.2%,15.2%,-60.7%,-5.1%,-2.25%

# From PubChem BioAssay (NCI)
